PubChem BioAssay (NCI)
The panel holds about 83,000 compounds, 20% with a hit somewhere; the sample as a whole holds those more often.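 A percent growth of 40 corresponds to 60% growth inhibition; 0 means no net growth; -100 means all cells died. Active threshold: below 10.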 The source made the active and inactive calls.

tested on: MDA-MB-468 breast; experiment: NCI-60 one-dose screen, 48 h (100 = growth as untreated, 0 = no growth, -100 = all killed); conditions: 10 µM unless noted

Row | Compound | growth
1 | CS(=O)(=O)Nc1cc(-c2ccc3ncc(C#N)c(Nc4ccc(F)c(Cl)c4)c3c2)cnc1Cl | -48.7% (active)
2 | C=C1C(=O)O[C@H]2[C@H]1CC/C(COC(=O)CCCC(=O)OC/C1=C/CC[C@@]3(C)O[C@H]3[C@H]3OC(=O)C(=C)[C@@H]3CC1)=C\CC[C@@]1(C)O[C@@H]21 | -19.1% (active)
3 | CN(C)CCN1C(=O)c2cccc3c(/C=C/CN4C(=O)c5cccc6cccc(c56)C4=O)ccc(c23)C1=O | 88.9% (inactive)
4 | COC(=O)c1ccc2[nH]c(O)c(C(=Nc3ccc(N(C)C(=O)CN4CCN(C)CC4)cc3)c3ccc(C)cc3)c2c1 | -50.1% (active)
5 | CCN(CC)c1ccc(/C=N/NC(=O)c2ccc(NS(C)(=O)=O)cc2)c(O)c1 | -10.8% (active)
6 | CCN(CC)c1ccc(/C=C/c2ccc3cc(C)ccc3[n+]2CC)cc1 | -24% (active)
7 | COc1cc(/C=C2\CN(S(=O)(=O)c3ccc(C)cc3)C/C(=C\c3cc(CN4CCOCC4)c(O)c(OC)c3)C2=O)cc(CN2CCOCC2)c1O | -45.9% (active)
8 | N=c1ccn2c(n1)OC1C(O)C(CO)OC12 (stereo not given) | 6.2% (active)
9 | C[n+]1ccccc1C[n+]1ccccc1 | 117% (inactive)
10 | COC(=O)c1nc(-c2ccccc2)oc1S(=O)(=O)N1CCN(c2cccc(Cl)c2)CC1 | 46.6% (inactive)
11 | C#CCn1cnc2cnc(Nc3cccc(NC(=O)CCl)c3)nc21 | -17.3% [6.25 µM] (active)
12 | COc1ccc(C2=Nn3c(nnc3-c3ccc(Cl)cc3N)SC2)cc1 | 100% (inactive)
13 | Cc1cc(N2CCCCCC2)nc(NC2CCCC(Nc3ccnc4cc(Cl)ccc34)C2)n1 (stereo not given) | -63.9% (active)
14 | Cn1ncc2c(Nc3ccccc3Cl)nc(Cl)nc21 | 97.1% (inactive)
15 | CN1CCN(C(=O)OCc2nc3c(N4CCOCC4)nc(Cl)nc3n2C)CC1 | -69.4% (active)
16 | C=C(C)[C@@H]1CC[C@]2(C)[C@H](CC=C3[C@@H]4CC(C)(C)CC[C@]4(C=O)CC[C@]32C)[C@@]1(C)CCCN | 51.3% (inactive)
17 | Cn1cc(-c2cc(N)n3nc(-c4cn(C)c5ccccc45)cc3n2)c2ccccc21 | 75% (inactive)
18 | CCN1CCN(c2cc(C(=O)Nc3nc(-c4cc(OC)c(OC)c(OC)c4)cs3)cc(C(F)(F)F)c2)CC1 | 84.8% (inactive)
19 | COc1cc(/C=N/NC(=O)c2ccc(-n3cc(-c4ccccc4)nn3)cc2)cc(OC)c1OC | 31.6% (inactive)
20 | C=C1C(=O)O[C@H]2[C@H]1CC/C(COC(=O)NCc1ccccc1OC)=C\CC[C@@]1(C)O[C@@H]21 | 42.2% (inactive)

Row | Compound | growth
21 | O=C(CCCCCCCC(=O)N1CCCCC1)N1CCCCC1 | 105% (inactive)
22 | CCCCn1c(=O)c(-c2cc(-c3ccc(Cl)cc3)nc(-c3ccc(Cl)cc3)c2)cc2cc(C)ccc21 | 102% (inactive)
23 | CC(=O)C1=C(O)C=C2Oc3c(C(=O)/C=C/c4ccccc4)c(O)c(C)c(O)c3[C@]2(C)C1=O | 30.3% (inactive)
24 | CCN(CC)CCCOc1cccc2c1C(=O)c1cccc(OCCCN(CC)CC)c1C2=O | 35.5% (inactive)
25 | O=C(O)C(SC(C(=O)O)c1ccccc1)c1ccccc1 (stereo not given) | 106% (inactive)
26 | CCOc1nc(-c2ccccc2)cc2c(O)c(C(=O)NCCCO)[nH]c(=O)c12 | 95% (inactive)
27 | O=C(CN1C(=O)S/C(=C\c2ccccc2)C1=O)Nc1ccc(C(=O)/C=C/c2cc3ccccc3nc2Cl)cc1 | 63.1% (inactive)
28 | CC(=O)OC[C@]12CC[C@@H](C(=O)CBr)[C@@H]1[C@H]1CC[C@@H]3[C@@]4(C)CC[C@H](OC(C)=O)C(C)(C)[C@@H]4CC[C@@]3(C)[C@]1(C)CC2 | 108% (inactive)
29 | Cn1cc(CNc2nc3ccc(OC/C(=C/F)CN)cc3o2)ccc1=O | 107% (inactive)
30 | Clc1ccc(Nc2nccc(Nc3ccc4[nH]ncc4c3)n2)cc1 | 33.6% (inactive)
31 | Nc1ccc2ccc(NS(=O)(=O)N3CCCCC3)cc2c1 | 7.79% (active)
32 | COc1cc(-c2c(C#N)c(-c3cccs3)nc3c2c(-c2ccccc2)nn3-c2ccccc2)ccc1O | 95.4% (inactive)
33 | Cn1ncc(Cl)c1-c1cc(C(=O)N[C@H](CN)Cc2ccc(F)c(F)c2)oc1Cl | -69.6% (active)
34 | O=C1CCC(C(=O)NCCNCCNC(=O)C2CCC(=O)N2)N1 (stereo not given) | 89.7% (inactive)
35 | O=C(Nc1cccc(-n2cc(-c3ccncc3)c(-c3ccc(O)c(Cl)c3)n2)c1)c1cccc(C(F)(F)F)c1 | 34.3% (inactive)
36 | Oc1c(Br)cc(Br)c2ccc(Cn3cc(-c4ccccc4C(F)(F)F)nn3)nc12 | 72.4% (inactive)
37 | COc1ccc(/C=C/C(=O)Nc2ncnc3nc[nH]c23)cc1 | 95.3% (inactive)
38 | CN1CCN(Cc2ccc3c(NNC(=O)c4ccccc4)nc4cc(F)ccc4n23)CC1 | -12.5% (active)
39 | Nc1cc(C(=O)N/N=C\c2ccc(OC(F)F)c(OC3CCCC3)c2)nn1CC(O)c1ccccc1 (stereo not given) | 106% (inactive)
40 | CCN1CCN(/C(=N\c2sc(-c3ccccc3)nc2-c2ccccc2)c2ccccc2)CC1 | 75.3% (inactive)
